# From publication PMC7862700, “An all-to-all approach to the identification of sequence-specific readers for epigenetic DNA modifications on cytosine”
# Tests used:
# Experiment in all cases: DAPPL (digital affinity profiling via proximity ligation, sequencing); 10 mM Tris-HCl pH 7.5, 50 mM NaCl, 1 mM DTT, 4% glycerol, room temperature, 30 min; GST-TFs on glutathione beads, 16-mer random dsDNA library, 0.1% formaldehyde crosslink after washing; high values mean tight binding
# FLI1 = biological target: T1, FLI1 (Homo sapiens, UniProt Q01543 1-452); details: protein: recombinant; tags: N-terminal GST; dsDNA, one strand shown
# T1 sequence: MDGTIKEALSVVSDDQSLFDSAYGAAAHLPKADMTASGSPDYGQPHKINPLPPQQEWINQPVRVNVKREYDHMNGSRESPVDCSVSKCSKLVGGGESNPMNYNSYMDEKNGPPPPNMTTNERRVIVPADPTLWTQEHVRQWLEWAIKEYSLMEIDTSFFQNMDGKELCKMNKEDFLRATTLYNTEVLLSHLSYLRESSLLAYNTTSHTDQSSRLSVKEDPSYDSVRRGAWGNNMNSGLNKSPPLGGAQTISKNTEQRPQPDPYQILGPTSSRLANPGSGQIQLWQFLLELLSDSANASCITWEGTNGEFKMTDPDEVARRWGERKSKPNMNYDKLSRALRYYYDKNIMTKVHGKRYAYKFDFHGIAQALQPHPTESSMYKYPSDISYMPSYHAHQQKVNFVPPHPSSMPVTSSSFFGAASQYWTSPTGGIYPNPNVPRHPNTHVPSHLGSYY
# Outline: (§1)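 Sequencing on an Illumina NextSeq500 followed washing, crosslinking with 0.1% formaldehyde, proximity ligation (BsaI/T4 ligase, 1 h, 37 °C) and PCR amplification of pools that had been incubated for 30 min at room temperature with 200 nmole of a random double-stranded 16-mer DNA library in Tris/NaCl/DTT/glycerol buffer. Each pool held DNA-barcoded human transcription factors, expressed in yeast as GST fusions and captured on glutathione beads, plus a tag-only sample. Binding signal is a hexamer's read frequency for a factor divided by its frequency in the tag-only sample.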
# ELK1 = biological target: T2, ELK1 (Homo sapiens, UniProt P19419 1-428); details: protein: recombinant; tags: N-terminal GST; dsDNA, one strand shown
# T2 sequence: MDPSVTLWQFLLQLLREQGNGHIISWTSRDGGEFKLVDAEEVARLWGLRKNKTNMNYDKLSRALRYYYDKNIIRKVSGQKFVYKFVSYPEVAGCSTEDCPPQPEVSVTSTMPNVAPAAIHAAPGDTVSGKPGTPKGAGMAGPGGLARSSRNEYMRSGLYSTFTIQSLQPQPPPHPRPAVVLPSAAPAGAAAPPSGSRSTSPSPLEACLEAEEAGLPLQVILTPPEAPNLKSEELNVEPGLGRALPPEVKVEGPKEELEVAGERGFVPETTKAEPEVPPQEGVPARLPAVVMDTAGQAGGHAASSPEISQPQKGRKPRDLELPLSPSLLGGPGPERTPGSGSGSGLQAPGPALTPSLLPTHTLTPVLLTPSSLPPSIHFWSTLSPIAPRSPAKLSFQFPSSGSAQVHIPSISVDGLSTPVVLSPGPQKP
# Outline: as §1
# GABPA = biological target: T3, GABPA (Homo sapiens, UniProt Q06546 1-454); details: protein: recombinant; tags: N-terminal GST; dsDNA, one strand shown
# T3 sequence: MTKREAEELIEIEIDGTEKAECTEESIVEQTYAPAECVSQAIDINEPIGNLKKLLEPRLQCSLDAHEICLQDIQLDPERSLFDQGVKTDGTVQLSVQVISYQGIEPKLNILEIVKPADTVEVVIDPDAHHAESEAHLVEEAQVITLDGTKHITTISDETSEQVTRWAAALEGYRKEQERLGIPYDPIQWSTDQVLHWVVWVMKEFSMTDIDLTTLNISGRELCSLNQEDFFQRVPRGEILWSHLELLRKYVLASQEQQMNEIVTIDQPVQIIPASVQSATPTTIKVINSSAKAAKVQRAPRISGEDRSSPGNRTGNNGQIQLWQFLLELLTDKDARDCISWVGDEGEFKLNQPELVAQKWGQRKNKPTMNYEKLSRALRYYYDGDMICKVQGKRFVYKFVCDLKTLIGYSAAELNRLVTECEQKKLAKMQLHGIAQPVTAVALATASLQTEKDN
# Outline: as §1
# ERG = biological target: T4, ERG (Homo sapiens, UniProt P11308 1-479); details: protein: recombinant; tags: N-terminal GST; dsDNA, one strand shown
# T4 sequence: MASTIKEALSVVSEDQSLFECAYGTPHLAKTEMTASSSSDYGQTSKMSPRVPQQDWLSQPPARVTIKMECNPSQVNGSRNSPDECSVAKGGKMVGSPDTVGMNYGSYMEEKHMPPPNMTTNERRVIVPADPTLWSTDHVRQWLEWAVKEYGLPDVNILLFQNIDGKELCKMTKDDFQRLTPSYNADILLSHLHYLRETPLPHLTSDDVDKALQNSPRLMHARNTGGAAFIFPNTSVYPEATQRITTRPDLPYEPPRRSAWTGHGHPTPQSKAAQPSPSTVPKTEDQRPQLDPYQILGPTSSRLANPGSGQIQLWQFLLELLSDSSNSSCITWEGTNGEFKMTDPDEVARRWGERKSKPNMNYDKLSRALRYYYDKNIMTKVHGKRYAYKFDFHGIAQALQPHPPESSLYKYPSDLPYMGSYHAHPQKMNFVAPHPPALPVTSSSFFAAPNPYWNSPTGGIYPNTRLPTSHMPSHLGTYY
# Outline: as §1
# ELF1 = ELF1 (Homo sapiens, UniProt P32519 1-619); details: protein: recombinant; tags: N-terminal GST; dsDNA, one strand shown
# Outline: as §1
# EHF = biological target: T5, EHF (Homo sapiens, UniProt Q9NZC4 1-300); details: protein: recombinant; tags: N-terminal GST; dsDNA, one strand shown
# T5 sequence: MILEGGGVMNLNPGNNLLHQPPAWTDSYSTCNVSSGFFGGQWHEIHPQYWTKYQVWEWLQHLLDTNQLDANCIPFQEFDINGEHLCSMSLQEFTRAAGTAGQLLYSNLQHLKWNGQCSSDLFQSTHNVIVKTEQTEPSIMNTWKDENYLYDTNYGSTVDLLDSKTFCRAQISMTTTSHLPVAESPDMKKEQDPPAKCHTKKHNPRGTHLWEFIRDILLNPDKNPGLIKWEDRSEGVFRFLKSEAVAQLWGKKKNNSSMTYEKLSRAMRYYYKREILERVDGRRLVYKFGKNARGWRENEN
# Outline: as §1
# SPI1 = SPI1 (Homo sapiens, UniProt P17947 1-270); details: protein: recombinant; tags: N-terminal GST; dsDNA, one strand shown
# Outline: as §1
# SPIB = SPIB (Homo sapiens, UniProt Q01892 1-262); details: protein: recombinant; tags: N-terminal GST; dsDNA, one strand shown
# Outline: as §1
# ELK3 = biological target: T6, ELK3 (Homo sapiens, UniProt P41970 1-407); details: protein: recombinant; tags: N-terminal GST; dsDNA, one strand shown
# T6 sequence: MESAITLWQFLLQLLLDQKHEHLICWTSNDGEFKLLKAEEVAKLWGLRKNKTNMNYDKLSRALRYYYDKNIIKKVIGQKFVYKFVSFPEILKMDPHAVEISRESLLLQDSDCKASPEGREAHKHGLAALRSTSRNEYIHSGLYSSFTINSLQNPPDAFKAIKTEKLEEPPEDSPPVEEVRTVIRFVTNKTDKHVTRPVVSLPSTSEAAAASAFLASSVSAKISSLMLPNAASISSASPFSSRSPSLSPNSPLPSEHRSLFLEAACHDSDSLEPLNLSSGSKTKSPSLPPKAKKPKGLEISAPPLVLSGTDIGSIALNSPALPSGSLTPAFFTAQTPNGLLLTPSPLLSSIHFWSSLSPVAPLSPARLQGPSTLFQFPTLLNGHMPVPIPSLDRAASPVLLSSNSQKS
# Outline: as §1
# FEV = biological target: T7, FEV (Homo sapiens, UniProt Q99581 1-238); details: protein: recombinant; tags: N-terminal GST; dsDNA, one strand shown
# T7 sequence: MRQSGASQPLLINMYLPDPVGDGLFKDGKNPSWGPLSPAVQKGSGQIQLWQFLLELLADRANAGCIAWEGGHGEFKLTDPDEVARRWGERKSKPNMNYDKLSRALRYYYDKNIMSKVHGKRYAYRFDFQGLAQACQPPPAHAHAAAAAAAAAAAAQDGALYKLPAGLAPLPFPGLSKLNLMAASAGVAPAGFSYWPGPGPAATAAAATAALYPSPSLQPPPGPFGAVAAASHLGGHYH
# Outline: as §1
# ETV5 = ETV5 (Homo sapiens, UniProt P41161 1-510); details: protein: recombinant; tags: N-terminal GST; dsDNA, one strand shown
# Outline: as §1
# HSF1 = HSF1 (Homo sapiens, UniProt Q00613 1-529); details: protein: recombinant; tags: N-terminal GST; chain copies: 3; dsDNA, one strand shown
# Outline: as §1
# SPIC = biological target: T8, SPIC (Homo sapiens, UniProt Q8N5J4 1-248); details: protein: recombinant; tags: N-terminal GST; dsDNA, one strand shown
# T8 sequence: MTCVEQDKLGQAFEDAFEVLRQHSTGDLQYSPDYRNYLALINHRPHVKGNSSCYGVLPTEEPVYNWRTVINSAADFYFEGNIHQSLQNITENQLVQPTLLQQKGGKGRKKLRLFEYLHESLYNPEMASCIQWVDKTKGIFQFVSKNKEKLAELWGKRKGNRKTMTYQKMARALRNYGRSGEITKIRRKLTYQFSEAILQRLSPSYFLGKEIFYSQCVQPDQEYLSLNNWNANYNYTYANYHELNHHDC
# Outline: as §1
# ELF4 = ELF4 (Homo sapiens, UniProt Q99607 1-663); details: protein: recombinant; tags: N-terminal GST; dsDNA, one strand shown
# Outline: as §1
# ELK4 = biological target: T9, ELK4 (Homo sapiens, UniProt P28324-2 1-405); details: protein: recombinant; tags: N-terminal GST; dsDNA, one strand shown
# T9 sequence: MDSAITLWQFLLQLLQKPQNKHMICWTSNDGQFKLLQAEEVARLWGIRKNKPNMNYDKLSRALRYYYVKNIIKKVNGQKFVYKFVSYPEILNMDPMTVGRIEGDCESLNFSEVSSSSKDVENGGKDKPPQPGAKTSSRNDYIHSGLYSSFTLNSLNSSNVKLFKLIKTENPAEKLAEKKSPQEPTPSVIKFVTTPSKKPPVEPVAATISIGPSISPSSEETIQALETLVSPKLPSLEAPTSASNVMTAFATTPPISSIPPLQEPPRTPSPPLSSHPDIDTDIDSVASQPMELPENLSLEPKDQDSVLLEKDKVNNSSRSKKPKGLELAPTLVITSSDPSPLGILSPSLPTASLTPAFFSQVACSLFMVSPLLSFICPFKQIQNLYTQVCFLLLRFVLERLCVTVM
# Outline: as §1
# ETV2 = biological target: T10, ETV2 (Homo sapiens, UniProt O00321 1-342); details: protein: recombinant; tags: N-terminal GST; dsDNA, one strand shown
# T10 sequence: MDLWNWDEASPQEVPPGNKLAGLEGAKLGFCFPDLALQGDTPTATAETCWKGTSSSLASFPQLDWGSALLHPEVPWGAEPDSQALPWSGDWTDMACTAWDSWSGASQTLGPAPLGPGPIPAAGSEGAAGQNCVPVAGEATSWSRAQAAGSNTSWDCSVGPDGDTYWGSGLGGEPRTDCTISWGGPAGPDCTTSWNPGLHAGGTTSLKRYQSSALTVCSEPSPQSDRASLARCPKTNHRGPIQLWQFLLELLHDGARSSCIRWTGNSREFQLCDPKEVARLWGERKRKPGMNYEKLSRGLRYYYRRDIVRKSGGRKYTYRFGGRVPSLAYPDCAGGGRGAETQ
# Outline: as §1
# ELF3 = biological target: T11, ELF3 (Homo sapiens, UniProt P78545 1-371); details: protein: recombinant; tags: N-terminal GST; dsDNA, one strand shown
# T11 sequence: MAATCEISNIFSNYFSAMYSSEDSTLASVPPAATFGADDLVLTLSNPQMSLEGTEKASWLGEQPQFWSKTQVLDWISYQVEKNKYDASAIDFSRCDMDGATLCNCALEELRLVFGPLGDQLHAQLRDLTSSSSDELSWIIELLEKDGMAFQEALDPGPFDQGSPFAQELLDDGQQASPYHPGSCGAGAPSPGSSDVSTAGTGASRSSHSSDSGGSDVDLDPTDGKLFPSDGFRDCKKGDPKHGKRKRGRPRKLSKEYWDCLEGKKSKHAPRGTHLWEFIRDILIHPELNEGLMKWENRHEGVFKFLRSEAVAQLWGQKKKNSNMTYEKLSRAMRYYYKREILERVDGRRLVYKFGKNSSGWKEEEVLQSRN
# Outline: as §1
# CRX = CRX (Homo sapiens, UniProt O43186 1-299); details: protein: recombinant; tags: N-terminal GST; dsDNA, one strand shown
# Outline: as §1
# ETV1 = ETV1 (Homo sapiens, UniProt P50549 1-477); details: protein: recombinant; tags: N-terminal GST; dsDNA, one strand shown
# Outline: as §1
# ELF1, sequence (P32519 whole entry): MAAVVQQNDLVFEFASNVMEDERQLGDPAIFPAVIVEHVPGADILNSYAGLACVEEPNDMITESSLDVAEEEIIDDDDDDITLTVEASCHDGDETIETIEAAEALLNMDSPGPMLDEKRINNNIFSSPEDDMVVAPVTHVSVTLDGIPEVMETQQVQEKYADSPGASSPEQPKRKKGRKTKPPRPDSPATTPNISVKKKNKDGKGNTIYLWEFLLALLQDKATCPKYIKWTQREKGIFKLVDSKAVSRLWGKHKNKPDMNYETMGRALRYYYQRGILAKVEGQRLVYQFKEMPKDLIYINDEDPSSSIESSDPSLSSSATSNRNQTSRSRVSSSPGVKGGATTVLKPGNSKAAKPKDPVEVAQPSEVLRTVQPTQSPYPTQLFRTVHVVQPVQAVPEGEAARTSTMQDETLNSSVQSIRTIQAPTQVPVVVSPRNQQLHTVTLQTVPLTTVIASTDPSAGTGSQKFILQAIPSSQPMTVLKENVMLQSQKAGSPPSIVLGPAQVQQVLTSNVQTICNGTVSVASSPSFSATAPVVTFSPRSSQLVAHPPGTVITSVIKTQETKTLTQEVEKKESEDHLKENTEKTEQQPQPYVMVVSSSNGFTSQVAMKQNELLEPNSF
# ETV1, sequence (P50549 whole entry): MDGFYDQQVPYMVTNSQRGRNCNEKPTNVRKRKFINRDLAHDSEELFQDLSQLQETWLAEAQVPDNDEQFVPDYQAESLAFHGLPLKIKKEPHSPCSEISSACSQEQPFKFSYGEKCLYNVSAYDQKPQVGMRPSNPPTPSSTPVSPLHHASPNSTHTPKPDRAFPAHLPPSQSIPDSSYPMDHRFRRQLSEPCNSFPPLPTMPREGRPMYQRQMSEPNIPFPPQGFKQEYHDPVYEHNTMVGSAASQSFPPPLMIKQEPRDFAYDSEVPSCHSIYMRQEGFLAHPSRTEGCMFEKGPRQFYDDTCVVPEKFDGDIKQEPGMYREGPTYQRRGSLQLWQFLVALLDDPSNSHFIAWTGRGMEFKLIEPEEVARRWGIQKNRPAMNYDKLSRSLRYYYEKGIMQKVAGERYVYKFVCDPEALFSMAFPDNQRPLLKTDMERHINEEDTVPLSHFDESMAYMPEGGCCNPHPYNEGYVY
# CRX, sequence (O43186 whole entry): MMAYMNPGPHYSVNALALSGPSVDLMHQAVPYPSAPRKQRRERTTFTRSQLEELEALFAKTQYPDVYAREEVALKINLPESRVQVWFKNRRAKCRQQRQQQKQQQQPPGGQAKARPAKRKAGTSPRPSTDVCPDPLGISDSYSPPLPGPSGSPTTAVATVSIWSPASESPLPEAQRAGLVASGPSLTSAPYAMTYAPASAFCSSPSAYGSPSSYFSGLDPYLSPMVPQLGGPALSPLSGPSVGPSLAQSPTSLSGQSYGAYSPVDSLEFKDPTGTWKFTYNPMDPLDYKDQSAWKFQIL
# SPIB, sequence (Q01892 whole entry): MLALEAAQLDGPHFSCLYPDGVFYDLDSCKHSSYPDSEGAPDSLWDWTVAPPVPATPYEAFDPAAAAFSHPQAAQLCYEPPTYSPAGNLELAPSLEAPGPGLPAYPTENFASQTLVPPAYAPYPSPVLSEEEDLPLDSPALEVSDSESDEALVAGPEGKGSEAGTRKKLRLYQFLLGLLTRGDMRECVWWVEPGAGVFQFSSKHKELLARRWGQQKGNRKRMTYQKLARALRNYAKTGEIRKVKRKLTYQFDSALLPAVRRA
# ELF4, sequence (Q99607 whole entry): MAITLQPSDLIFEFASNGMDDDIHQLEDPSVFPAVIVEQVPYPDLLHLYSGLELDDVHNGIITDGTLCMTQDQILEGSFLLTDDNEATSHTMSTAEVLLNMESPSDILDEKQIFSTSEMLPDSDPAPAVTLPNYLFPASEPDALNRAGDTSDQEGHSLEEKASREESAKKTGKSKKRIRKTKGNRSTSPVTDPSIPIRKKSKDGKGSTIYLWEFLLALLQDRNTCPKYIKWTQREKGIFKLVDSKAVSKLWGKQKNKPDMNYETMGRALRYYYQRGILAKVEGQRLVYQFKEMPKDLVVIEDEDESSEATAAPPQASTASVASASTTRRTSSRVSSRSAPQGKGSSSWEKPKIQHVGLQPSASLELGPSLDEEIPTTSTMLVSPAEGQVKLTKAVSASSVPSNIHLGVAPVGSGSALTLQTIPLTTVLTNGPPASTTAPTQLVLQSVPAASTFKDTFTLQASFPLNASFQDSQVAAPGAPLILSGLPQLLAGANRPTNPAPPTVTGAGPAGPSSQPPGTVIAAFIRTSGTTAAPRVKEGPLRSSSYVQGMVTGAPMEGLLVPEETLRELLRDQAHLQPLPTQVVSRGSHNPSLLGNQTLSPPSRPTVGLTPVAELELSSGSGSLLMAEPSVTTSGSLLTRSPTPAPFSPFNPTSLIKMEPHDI
# HSF1, sequence (Q00613 whole entry): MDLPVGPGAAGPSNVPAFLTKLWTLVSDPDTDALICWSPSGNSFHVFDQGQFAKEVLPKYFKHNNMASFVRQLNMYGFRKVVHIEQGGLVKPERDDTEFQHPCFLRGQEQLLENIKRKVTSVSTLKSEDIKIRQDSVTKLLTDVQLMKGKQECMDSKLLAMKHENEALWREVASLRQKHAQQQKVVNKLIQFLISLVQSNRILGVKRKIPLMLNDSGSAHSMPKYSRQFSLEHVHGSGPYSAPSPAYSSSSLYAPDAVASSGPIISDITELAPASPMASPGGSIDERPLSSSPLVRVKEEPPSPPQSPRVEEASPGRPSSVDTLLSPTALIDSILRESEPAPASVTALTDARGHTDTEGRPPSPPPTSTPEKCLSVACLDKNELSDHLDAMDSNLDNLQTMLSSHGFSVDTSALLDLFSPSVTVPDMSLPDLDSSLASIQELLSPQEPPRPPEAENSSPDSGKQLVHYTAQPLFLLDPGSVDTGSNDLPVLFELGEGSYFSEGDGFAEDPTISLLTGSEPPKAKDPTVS
# ETV5, sequence (P41161 whole entry): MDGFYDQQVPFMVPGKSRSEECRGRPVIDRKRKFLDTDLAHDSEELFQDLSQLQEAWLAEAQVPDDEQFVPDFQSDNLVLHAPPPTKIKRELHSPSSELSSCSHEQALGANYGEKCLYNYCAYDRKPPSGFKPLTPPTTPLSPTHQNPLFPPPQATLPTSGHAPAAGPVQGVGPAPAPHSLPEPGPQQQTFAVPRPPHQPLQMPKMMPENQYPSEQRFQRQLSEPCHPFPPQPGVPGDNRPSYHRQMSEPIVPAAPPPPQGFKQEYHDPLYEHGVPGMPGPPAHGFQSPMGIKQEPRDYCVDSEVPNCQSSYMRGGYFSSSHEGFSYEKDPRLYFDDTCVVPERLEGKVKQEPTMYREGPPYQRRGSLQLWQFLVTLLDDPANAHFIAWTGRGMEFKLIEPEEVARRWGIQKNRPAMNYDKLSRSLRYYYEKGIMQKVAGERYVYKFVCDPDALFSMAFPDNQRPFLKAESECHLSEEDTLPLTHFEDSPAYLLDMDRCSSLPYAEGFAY
sequence,measurement,setting,value
TTTAAG,binding signal,FLI1,"1.3 fold enrichment (6-mer frequency, TF over GST control)"
same,binding signal,ELK1,"1.33 fold enrichment (6-mer frequency, TF over GST control)"
same,binding signal,GABPA,"1.38 fold enrichment (6-mer frequency, TF over GST control)"
same,binding signal,ERG,"1.33 fold enrichment (6-mer frequency, TF over GST control)"
same,binding signal,ELF1,"1.34 fold enrichment (6-mer frequency, TF over GST control)"
same,binding signal,EHF,"1.27 fold enrichment (6-mer frequency, TF over GST control)"
same,binding signal,SPI1,"1.42 fold enrichment (6-mer frequency, TF over GST control)"
same,binding signal,SPIB,"1.31 fold enrichment (6-mer frequency, TF over GST control)"
same,binding signal,ELK3,"1.46 fold enrichment (6-mer frequency, TF over GST control)"
same,binding signal,FEV,"1.31 fold enrichment (6-mer frequency, TF over GST control)"
same,binding signal,ETV5,"1.34 fold enrichment (6-mer frequency, TF over GST control)"
same,binding signal,HSF1,"1.87 fold enrichment (6-mer frequency, TF over GST control)"
same,binding signal,SPIC,"1.47 fold enrichment (6-mer frequency, TF over GST control)"
same,binding signal,ELF4,"1.29 fold enrichment (6-mer frequency, TF over GST control)"
same,binding signal,ELK4,"1.22 fold enrichment (6-mer frequency, TF over GST control)"
same,binding signal,ETV2,"1.38 fold enrichment (6-mer frequency, TF over GST control)"
same,binding signal,ELF3,"1.28 fold enrichment (6-mer frequency, TF over GST control)"
same,binding signal,CRX,"2.81 fold enrichment (6-mer frequency, TF over GST control)"
same,binding signal,ETV1,"1.28 fold enrichment (6-mer frequency, TF over GST control)"
